Where “and” joins values, the source holds several entries; their conditions need not be identical. Equal values may be shown once. Compounds without any hit were thinned out: in the full panel of roughly 79,000, 15% have a hit. Values without a mark were called inactive. Calls of active or inactive are those of the source. Cut-off read from the data, not from the text of the source: active = growth inhibition above about 70%; inactive = the rest.
Assays:
[1] = NCI Yeast Anticancer Drug Screen. Data for the rad50 strain (AID 155);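 note: 0% = growth of vehicle-only cultures of the same strain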; conditions: S. cerevisiae rad50 strain growth inhibition, hits give high values
Method in brief: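 Genetically altered yeast (DNA repair pathway); compound treatment; growth inhibition vs vehicle ctrl.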

[2] = NCI Yeast Anticancer Drug Screen. Data for the mec2-1 strain (AID 157); conditions: S. cerevisiae mec2-1 strain, hits give high values
Method in brief: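 Yeast mec2-1 mutant treated with compound. Readout: growth inhibition vs vehicle controls.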

[3] = NCI Yeast Anticancer Drug Screen. Data for the sgs1 mgt1 strain (AID 161);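 note: 0% = growth of cultures given vehicle only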; conditions: S. cerevisiae sgs1 mgt1 strain, hits give high values
Method in brief: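 Genetically altered yeast, compound exposure, growth inhibition relative to vehicle.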

[4] = NCI Yeast Anticancer Drug Screen. Data for the cln2 rad14 strain (AID 165);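 note: 0% = growth equal to vehicle treated cultures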; conditions: S. cerevisiae cln2 rad14 strain, hits give high values
Method in brief: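 cln2 rad14 yeast strain; compound exposure; growth inhibition read vs vehicle controls.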

[5] = NCI Yeast Anticancer Drug Screen. Data for the bub3 strain (AID 167); conditions: S. cerevisiae bub3 mutant strain, hits give high values
Method in brief: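 Yeast carrying a defined mutation is treated with each compound, and growth is compared with that of vehicle-exposed cells to give inhibition.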

[6] = NCI Yeast Anticancer Drug Screen. Data for the mlh1 rad18 strain (AID 175); conditions: S. cerevisiae mlh1 rad18 strain growth inhibition, hits give high values
Method in brief: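 Yeast w/ defined DNA-repair lesions; compound exposure; growth vs vehicle controls → % inhibition.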

[7] = at 5.0 µM (retest, dose inferred, filed as 0.5)
[8] = at 50.0 µM (retest, dose inferred, filed as 5.0)

Row | Structure (SMILES) | growth inhibition [1, 7] | growth inhibition [1, 8] | growth inhibition ([1]; at 50.0 µM) | growth inhibition [2, 7] | growth inhibition [2, 8] | growth inhibition ([2]; at 50.0 µM) | growth inhibition [3, 7] | growth inhibition [3, 8] | growth inhibition ([3]; at 50.0 µM) | growth inhibition [4, 7] | growth inhibition [4, 8] | growth inhibition ([4]; at 50.0 µM) | growth inhibition [5, 7] | growth inhibition [5, 8] | growth inhibition ([5]; at 50.0 µM) | growth inhibition [6, 7] | growth inhibition [6, 8] | growth inhibition ([6]; at 50.0 µM)
1 | C1CC[N-]CC1.[Cl][Au]([Cl])[Cl] | 42% | 93% (active) | 93.3% (active) | 15% | 63% | 65.5% | 26% | 89% (active) | 93% (active) | 31% | 74% (active) | 60.4% | 25% | 76% (active) | 48.9% | 34% | 94% (active) | 96.8% (active)
2 | O=C(CCN1CC1)NCCc1ccccc1 | -152% | 90% (active) | 96.6% (active) | -44% | 48% | 83.3% (active) | -59% | 84% (active) | 58% | -60% | 73% (active) | 83.7% (active) | -72% | 87% (active) | 67.8% | -143% | 90% (active) | 93.7% (active)
3 | COc1cc2c(c(OC)c1OC)-c1ccc(O)c(=O)cc1C(NC(C)=O)CC2 (configuration not stated) | 1% | 3% | -26.1% | -1% | -8% | 17.3% | -15% | 16% | -1.4% | -21% | 8% | 45.5% | -7% | 6% | 1.05% | -9% | -2% | 59.6%
4 | Cc1ccc2c(c1)SP(=S)(c1ccccc1)N2 (configuration not stated) | 6% | 99% (active) | 99.2% (active) | 4% | 99% (active) | 99.5% (active) | 8% | 97% (active) | 99.3% (active) | 15% | 97% (active) | 54.4% | 0% | 99% (active) | 98.8% (active) | 3% | 99% (active) | 98% (active)
5 | [Ni+2].[O-][Cl+3]([O-])([O-])O.c1ccc([PH+](CC[PH+](c2ccccc2)c2ccccc2)c2ccccc2)cc1.c1ccc([PH+](CC[PH+](c2ccccc2)c2ccccc2)c2ccccc2)cc1 | 4% | 13% | 48.6% | -1% | 12% | 41.8% | 1% | 32% | 59.2% | 3% | -3% | 9.05% | 4% | 31% | 43.9% | 3% | 26% | 72% (active)
6 | O=C(CI)NCc1ccccc1 | 22% | 98% (active) | 97.8% (active) | 29% | 99% (active) | 99.2% (active) | 41% | 99% (active) | 99% (active) | 12% | 99% (active) | 97.8% (active) | 31% | 99% (active) | 99% (active) | 55% | 99% (active) | 99.2% (active)
7 | O=c1oc2ccccc2c(O)c1C(c1ccc(/C=C/c2ccccc2)cc1)c1c(O)c2ccccc2oc1=O | 13% | 97% (active) | 87.2% (active) | 36% | 98% (active) | 90% (active) | 26% | 95% (active) | 81.7% (active) | 54% | 95% (active) | 77.5% (active) | 52% | 97% (active) | 76.7% (active) | 7% | 98% (active) | 91.3% (active)
8 | CCCCCCCCCCCCCCCC[N+](C)(C)CCBr | 99% (active) | 98% (active) | 89.2% (active) and 98.8% (active) | 99% (active) | 99% (active) | 92.5% (active) and 99.2% (active) | 99% (active) | 99% (active) | 87.2% (active) and 99.3% (active) | 99% (active) | 99% (active) | 89.2% (active) and 99.2% (active) | 99% (active) | 99% (active) | 82.3% (active) and 99.1% (active) | 98% (active) | 98% (active) | 92.3% (active) and 99.2% (active)
9 | CC(C)=CC1CC(C)C2(CCC3(C)CC4C(C(=O)CC4(C)O)/C(C=O)=C\CC32)O1 (configuration not stated) | 99% (active) | 100% (active) | 94.5% (active) | 99% (active) | 100% (active) | 94.6% (active) | 99% (active) | 99% (active) | 95% (active) | 99% (active) | 99% (active) | 93.6% (active) | 99% (active) | 100% (active) | 94.5% (active) | 99% (active) | 100% (active) | 93.7% (active)
